# Results from paper PMC7862700, “An all-to-all approach to the identification of sequence-specific readers for epigenetic DNA modifications on cytosine”.
# Key:
# Experiment in all cases: DAPPL (digital affinity profiling via proximity ligation, sequencing); 10 mM Tris-HCl pH 7.5, 50 mM NaCl, 1 mM DTT, 4% glycerol, room temperature, 30 min; GST-TFs on glutathione beads, 16-mer random dsDNA library, 0.1% formaldehyde crosslink after washing; high values mean tight binding
# Conditions in all cases: protein: recombinant; tags: N-terminal GST; dsDNA, one strand shown
# FLI1 = target: T1, FLI1 (Homo sapiens, UniProt Q01543 1-452)
# T1 sequence: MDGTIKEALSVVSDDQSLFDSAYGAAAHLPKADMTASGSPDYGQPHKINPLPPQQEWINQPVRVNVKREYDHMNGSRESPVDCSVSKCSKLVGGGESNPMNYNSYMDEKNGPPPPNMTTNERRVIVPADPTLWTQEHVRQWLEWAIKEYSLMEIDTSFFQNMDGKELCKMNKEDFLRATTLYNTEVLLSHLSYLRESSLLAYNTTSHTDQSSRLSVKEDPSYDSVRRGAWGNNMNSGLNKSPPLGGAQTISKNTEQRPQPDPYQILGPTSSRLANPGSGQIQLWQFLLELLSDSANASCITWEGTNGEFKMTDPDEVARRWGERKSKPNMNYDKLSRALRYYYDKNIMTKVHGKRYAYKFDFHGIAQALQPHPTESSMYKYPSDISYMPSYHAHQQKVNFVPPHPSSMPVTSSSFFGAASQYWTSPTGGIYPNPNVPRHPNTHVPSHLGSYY
# In short: (§1)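 In yeast, human transcription factors were expressed with a GST fusion, then pulled down on glutathione beads and given DNA barcodes. Pooled with a tag-only sample, they were exposed to 200 nmole of a 16-mer random double-stranded DNA library (Tris/NaCl/DTT/glycerol buffer, room temperature, 30 min), washed, crosslinked with 0.1% formaldehyde, proximity-ligated using BsaI/T4 ligase for 1 h at 37 °C, PCR-amplified and read on an Illumina NextSeq500. Each hexamer's frequency of reads for a factor, divided by the matching frequency for the tag-only sample, gives the binding signal.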
# ELK1 = target: T2, ELK1 (Homo sapiens, UniProt P19419 1-428)
# T2 sequence: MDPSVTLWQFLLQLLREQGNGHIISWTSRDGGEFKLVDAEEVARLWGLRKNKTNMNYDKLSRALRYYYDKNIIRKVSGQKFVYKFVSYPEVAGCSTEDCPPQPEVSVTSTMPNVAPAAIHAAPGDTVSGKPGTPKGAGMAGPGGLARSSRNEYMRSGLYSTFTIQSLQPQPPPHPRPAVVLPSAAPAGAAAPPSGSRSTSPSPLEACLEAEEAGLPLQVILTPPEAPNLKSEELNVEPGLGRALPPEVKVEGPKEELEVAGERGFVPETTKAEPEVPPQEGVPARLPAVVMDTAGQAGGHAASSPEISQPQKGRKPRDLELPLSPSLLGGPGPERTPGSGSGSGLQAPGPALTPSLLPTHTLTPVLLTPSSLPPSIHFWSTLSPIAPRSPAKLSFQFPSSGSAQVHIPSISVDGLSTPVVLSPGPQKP
# In short: as §1
# GABPA = target: T3, GABPA (Homo sapiens, UniProt Q06546 1-454)
# T3 sequence: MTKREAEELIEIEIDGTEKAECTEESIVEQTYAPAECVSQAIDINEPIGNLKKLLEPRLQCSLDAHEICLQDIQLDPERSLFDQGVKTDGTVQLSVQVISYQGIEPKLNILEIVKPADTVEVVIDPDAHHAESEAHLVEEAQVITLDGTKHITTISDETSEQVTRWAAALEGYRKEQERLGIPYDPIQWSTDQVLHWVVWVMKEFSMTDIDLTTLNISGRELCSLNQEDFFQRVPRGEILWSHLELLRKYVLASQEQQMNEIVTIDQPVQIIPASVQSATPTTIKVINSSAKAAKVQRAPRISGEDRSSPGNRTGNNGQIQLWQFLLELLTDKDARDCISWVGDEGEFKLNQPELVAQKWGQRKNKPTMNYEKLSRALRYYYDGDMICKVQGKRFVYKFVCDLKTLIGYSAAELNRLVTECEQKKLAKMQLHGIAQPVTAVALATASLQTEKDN
# In short: as §1
# ERG = target: T4, ERG (Homo sapiens, UniProt P11308 1-479)
# T4 sequence: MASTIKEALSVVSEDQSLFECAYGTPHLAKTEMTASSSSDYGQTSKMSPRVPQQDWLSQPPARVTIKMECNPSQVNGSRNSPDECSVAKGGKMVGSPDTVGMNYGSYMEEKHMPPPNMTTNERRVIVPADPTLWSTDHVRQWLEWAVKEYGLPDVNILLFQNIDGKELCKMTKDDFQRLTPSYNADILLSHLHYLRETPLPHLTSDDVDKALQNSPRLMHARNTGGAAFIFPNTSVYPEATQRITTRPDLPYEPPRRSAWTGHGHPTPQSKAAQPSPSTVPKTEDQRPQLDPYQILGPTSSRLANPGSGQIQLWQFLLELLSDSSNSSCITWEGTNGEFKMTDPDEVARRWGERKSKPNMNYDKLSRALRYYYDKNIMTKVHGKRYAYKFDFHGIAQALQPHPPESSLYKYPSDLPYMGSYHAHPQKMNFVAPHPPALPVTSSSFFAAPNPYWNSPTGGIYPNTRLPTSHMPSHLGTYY
# In short: as §1
# ELF1 = ELF1 (Homo sapiens, UniProt P32519 1-619)
# In short: as §1
# EHF = target: T5, EHF (Homo sapiens, UniProt Q9NZC4 1-300)
# T5 sequence: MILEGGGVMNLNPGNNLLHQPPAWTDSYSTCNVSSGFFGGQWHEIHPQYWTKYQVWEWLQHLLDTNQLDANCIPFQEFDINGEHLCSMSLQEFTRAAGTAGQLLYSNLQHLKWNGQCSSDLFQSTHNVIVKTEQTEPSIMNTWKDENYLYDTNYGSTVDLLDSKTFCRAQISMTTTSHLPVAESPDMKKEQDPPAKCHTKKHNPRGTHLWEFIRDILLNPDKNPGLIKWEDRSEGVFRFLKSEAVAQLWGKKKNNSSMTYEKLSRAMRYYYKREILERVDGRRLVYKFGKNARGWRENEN
# In short: as §1
# SPI1 = SPI1 (Homo sapiens, UniProt P17947 1-270)
# In short: as §1
# SPIB = SPIB (Homo sapiens, UniProt Q01892 1-262)
# In short: as §1
# ELK3 = target: T6, ELK3 (Homo sapiens, UniProt P41970 1-407)
# T6 sequence: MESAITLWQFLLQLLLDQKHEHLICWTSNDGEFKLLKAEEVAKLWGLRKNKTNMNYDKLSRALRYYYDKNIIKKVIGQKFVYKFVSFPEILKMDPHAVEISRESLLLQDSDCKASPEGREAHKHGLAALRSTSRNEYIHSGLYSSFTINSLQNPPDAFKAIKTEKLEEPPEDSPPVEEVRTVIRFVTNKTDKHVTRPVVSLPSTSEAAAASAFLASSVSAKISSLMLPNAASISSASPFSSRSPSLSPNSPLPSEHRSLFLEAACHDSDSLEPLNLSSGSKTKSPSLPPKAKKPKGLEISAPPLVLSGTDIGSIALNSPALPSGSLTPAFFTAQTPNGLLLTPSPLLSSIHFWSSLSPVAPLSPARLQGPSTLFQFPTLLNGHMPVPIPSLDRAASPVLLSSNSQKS
# In short: as §1
# Sequence of SPIB (Q01892 whole entry): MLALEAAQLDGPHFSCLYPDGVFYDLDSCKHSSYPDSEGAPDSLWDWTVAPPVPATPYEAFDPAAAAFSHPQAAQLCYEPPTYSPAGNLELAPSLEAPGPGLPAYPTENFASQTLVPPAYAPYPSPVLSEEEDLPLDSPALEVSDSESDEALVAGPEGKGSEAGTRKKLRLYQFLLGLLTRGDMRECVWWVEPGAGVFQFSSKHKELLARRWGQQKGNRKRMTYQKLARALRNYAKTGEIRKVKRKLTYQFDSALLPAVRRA
# Sequence of ELF1 (P32519 whole entry): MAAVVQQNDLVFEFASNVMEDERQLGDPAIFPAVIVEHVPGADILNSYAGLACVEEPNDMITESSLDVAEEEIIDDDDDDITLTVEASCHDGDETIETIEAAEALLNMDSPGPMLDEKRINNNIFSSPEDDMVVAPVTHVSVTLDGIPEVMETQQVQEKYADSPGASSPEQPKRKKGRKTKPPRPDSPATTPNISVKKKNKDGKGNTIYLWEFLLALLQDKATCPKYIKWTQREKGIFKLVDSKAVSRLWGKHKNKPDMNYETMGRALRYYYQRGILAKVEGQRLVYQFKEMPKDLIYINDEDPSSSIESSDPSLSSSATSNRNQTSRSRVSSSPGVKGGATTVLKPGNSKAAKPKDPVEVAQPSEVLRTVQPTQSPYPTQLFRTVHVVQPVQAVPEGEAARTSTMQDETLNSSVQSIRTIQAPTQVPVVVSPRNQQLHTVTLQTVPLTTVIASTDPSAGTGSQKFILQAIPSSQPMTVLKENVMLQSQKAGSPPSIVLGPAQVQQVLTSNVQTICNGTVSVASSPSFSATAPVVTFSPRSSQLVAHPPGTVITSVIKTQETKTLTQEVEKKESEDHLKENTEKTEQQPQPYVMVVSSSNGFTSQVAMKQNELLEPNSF
sequence,measurement,setting,value
GAACAC,binding signal,FLI1,"1.25 fold enrichment (6-mer frequency, TF over GST control)"
same,binding signal,ELK1,"1.19 fold enrichment (6-mer frequency, TF over GST control)"
same,binding signal,GABPA,"1.13 fold enrichment (6-mer frequency, TF over GST control)"
same,binding signal,ERG,"1.17 fold enrichment (6-mer frequency, TF over GST control)"
same,binding signal,ELF1,"1.19 fold enrichment (6-mer frequency, TF over GST control)"
same,binding signal,EHF,"1.12 fold enrichment (6-mer frequency, TF over GST control)"
same,binding signal,SPI1,"1.16 fold enrichment (6-mer frequency, TF over GST control)"
same,binding signal,SPIB,"1.2 fold enrichment (6-mer frequency, TF over GST control)"
same,binding signal,ELK3,"1.08 fold enrichment (6-mer frequency, TF over GST control)"
